# Compound activity (PubChem BioAssay)
# Hits are enriched below; roughly 5.9% of the tested compounds scored in any of these assays.
# Gal4-VP16 FLuc = Gal4-VP16 reporter inhibition counter-screen; Drosophila S2 Gal4-VP16 UAS-luciferase, luminescence, 20 h; Potency, µM (series often up to 53.6 µM), for inactives: at the highest dose activity, negative = inhibition, actives largely listed as inhibitors; 3.5% of 310,000 active; AID 2546;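 further: Gal4-VP16 expression switched on by copper sulfate through the metallothionein promoter; potency means the concentration at half of the fitted maximal effect; nearly all actives have a fitted effect of over 50% in size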
# GALK inhibitor = inhibitors of human galactokinase | P51570 | Purified GALK, Kinase-Glo residual ATP luminescence | Potency, µM (highest dose often 57.5 µM), for inactives: top-dose activity change, negative = inhibition, most hits filed as inhibitors | 0.007% of 270,000 active | AID 1868; further: potency means the concentration at half of the fitted maximal effect
#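 Galactose (100 uM) and ATP (35 uM) were turned over by 5 nM GALK for 1 h at RT. Kinase-Glo Plus then converted the remaining ATP into a luminescent signal.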
# TrxR1 substrate = rat thioredoxin reductase 1 substrate activity. O89049. purified TrxR1 substrate turnover, NADPH consumption readout. Potency, µM (doses to about 114 µM), for inactives: top-dose activity change, negative = substrate turnover. 0.01% of 390,000 active; further: potency means the concentration at half of the fitted maximal effect; nearly all actives have a fitted effect of over 50% in size
# Target sequence (O89049 whole entry, looked up): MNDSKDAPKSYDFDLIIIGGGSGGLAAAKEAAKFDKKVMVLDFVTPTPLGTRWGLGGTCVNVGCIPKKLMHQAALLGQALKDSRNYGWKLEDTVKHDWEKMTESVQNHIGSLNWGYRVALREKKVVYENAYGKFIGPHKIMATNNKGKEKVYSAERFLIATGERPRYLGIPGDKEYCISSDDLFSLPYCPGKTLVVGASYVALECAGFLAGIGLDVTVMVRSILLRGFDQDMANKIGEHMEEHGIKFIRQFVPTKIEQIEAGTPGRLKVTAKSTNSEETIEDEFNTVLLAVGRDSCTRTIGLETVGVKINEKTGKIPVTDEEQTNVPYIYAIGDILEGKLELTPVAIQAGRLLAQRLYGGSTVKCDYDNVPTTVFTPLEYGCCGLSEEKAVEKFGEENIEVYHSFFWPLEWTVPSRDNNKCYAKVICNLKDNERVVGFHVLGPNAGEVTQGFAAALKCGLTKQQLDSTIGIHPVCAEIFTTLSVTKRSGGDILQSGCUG
#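 Rat TrxR1, dispensed at 90 nM, was prereduced with 400 uM NADPH (final) for 5 min at ~22 deg C, then incubated with compound 15 min before 400 uM selenite. A first-read NADPH fluorescence drop versus no-compound background flagged substrates.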
# Coupling enz = inhibits coupling enzyme system, counter-screen for aldolase hits; 0.67% of 290,000 active; coupling enzyme system counterscreen, AmpLite Red fluorescence; activity change, negative = inhibition, % at 58.2 µM, hits read low; in the data active means activity change below about -30%
#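 Counterscreen lacking aldolase: glyceraldehyde-3-phosphate coupling-enzyme reagent preincubated 10 min at RT with compound (at 57.5 uM final), then substrate/coupling system with AmpLite Red added; fluorescence read at 525/598 nm after 20 min RT.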
# RORg inh = blocks mouse ROR gamma transcriptional activity; P51450; Drosophila S2 Gal4-RORgamma UAS-luciferase reporter, 20 h; Potency, µM (doses to about 53.6 µM), without a hit: top-dose activity change, negative = inhibition, most hits filed as inhibitors; 5.4% of 310,000 active; further: potency means the concentration at half of the fitted maximal effect; nearly all actives have a fitted effect of over 60% in size
#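 Luminescence from a UAS-regulated Photinus luciferase reporter in stably transfected Drosophila Schneider cells is measured; decreased signal marks ROR gamma inhibition. Fusion expression is induced by 700 uM copper sulfate for 20 hr.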
# rTrxR1 inhibitor = inhibitors of rat thioredoxin reductase 1; 1% of 390,000 active; recombinant rTrxR1, NADPH fluorescence consumption, selenite substrate; Potency, µM (doses to about 114 µM), inactives show at the top dose activity change, negative = inhibition, most hits filed as inhibitors; further: potency means the concentration at half of the fitted maximal effect; nearly all actives have a fitted effect of over 65% in size
#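 Rat TrxR1 (90 nM in the dispensed reagent) was pre-reduced with 400 uM NADPH for 5 min at room temperature, then incubated with compound for 15 min. After 400 uM selenite was added, NADPH fluorescence (Ex 340/Em 450 nm) was followed for 8 min.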
# Numbers without * were called inactive; ? = inconclusive; / = no result shown; [ ] = dose if it differs, or a comment. Unless noted, the call rests on the fitted dose curve; in most records, active means well fitted curve in the direction sought with a large enough effect; inconclusive means small, poorly fitted or top-dose-only effect, or another doubt; inactive means no such curve, though single readings can be large; an effect the other way counts as inactive or inconclusive. On the % scale 0 is the no-effect control and ±100 the full control effect.
SMILES,Gal4-VP16 FLuc,GALK inhibitor,TrxR1 substrate,Coupling enz,RORg inh,rTrxR1 inhibitor
O=C1C([N+](=O)[O-])=C(O)c2cccc3cccc1c23,18µM*,-3%,/,-51*,?,/
COc1ccc(NC(=S)N2CCN(Cc3ccccc3)CC2)cc1,16%[10 µM],-2%,6%[57.1 µM],0,11µM*,11%[57.1 µM]
Cc1ccc(Cl)cc1N1CCN(S(=O)(=O)c2ccc3[nH]c4c(c3c2)CCCC4)CC1,/,/,4%,/,/,14%
CCN(CC)c1nn2c(=O)c(C(=O)NCCc3ccccc3C)cnc2s1,/,/,30%[57.1 µM],/,/,21%[57.1 µM]
COc1cc(Cl)nn(-c2ccccc2)c1=O,2%,4%,-3%,2,10%,-7%
C=CCn1c(CCC(O)CCCCC)n[nH]c1=S (configuration not stated),-12%,-1%,9%,5,?,-10%
Cc1nn(-c2ccccc2)c2sc(C(=O)NNC(=O)COc3ccccc3)cc12,10µM*,2%,10%[57.1 µM],9,7.1µM*,19%[57.1 µM]
Oc1ccc(CN2CCCCC2)c2cccnc12,7.9µM*,3%,10%,-8,7.1µM*,-24%
CC(C)(C)NC(=S)N/N=C/c1c(Cl)cccc1Cl,5µM*,1%,1%,-11,4.5µM*,34%
O=C(COc1ccc(Cc2ccccc2)cc1)c1ccc(F)cc1,-14%,-2%,-1%,2,?,0%
CCCNc1nc(N)nc(-c2cc(Cl)ccc2OC)n1,19%,4%,-9%[57.1 µM],3,14%,7%[57.1 µM]
COc1cccc(Nc2cc(-c3ccccc3)nc(C)n2)c1,/,/,3%,/,/,16%
Cc1ccc(S(=O)(=O)Nc2nc3ccccc3nc2NCc2ccco2)cc1,?,1%,18%,5,?,8.9µM*
Cc1ccc(NC(=S)NCCO)c(C)c1,4%,-2%,-8%[57.1 µM],3,-43%,6%[57.1 µM]
CCOC(=O)C1CCN(C(=O)CN(C)S(=O)(=O)c2cc(C)ccc2OC)CC1,3%,0%,-4%,0,-13%,0%
COc1cc(OC)cc(C(=O)NC2CCN(Cc3nnnn3Cc3cccs3)CC2)c1,17%,2%,3%,5,-9%,6%
Cc1nc(Nc2nc3ccccc3o2)nc2c1CCC2,6.3µM*,12%,-4%,1,2.8µM*,3%
CCOc1ccc(C(=O)Cn2cnnc2C#N)cc1,10%,1%,8%[0.0914 µM],-1,19%,-3%[57.1 µM]
Cc1cccc(-c2nsc(SCC(=O)N3CCCC3)n2)c1,?,2%,-1%,5,7.1µM*,1%
COc1cccc(/C=N/NC(=O)C(=O)NCc2ccco2)c1O,6.3µM*,3%,-5%[57.1 µM],-5,4µM*,12%
COc1cccc(Cn2c(NCc3ccco3)nc3c2c(=O)n(C)c(=O)n3C)c1,2.8µM*,2%,-7%,-2,-38%,-8%
O=C(N/N=C/c1ccccn1)c1cc([N+](=O)[O-])cc([N+](=O)[O-])c1,4.5µM*,-2%,-6%,-6,3.5µM*,31%
CCN(CC)Cc1nc2c(c(=O)[nH]1)C1(CCCC1)Cc1ccccc1-2,11µM*,6%,-2%[57.1 µM],1,2.8µM*,8%
CC(=O)Nc1ccc(NC(=O)CSc2nnc(-c3ccc4c(c3)OCO4)o2)cc1,/,/,5%,/,/,10%
Cc1cccc(NC(=S)N(C)C2CCCCC2)c1,18µM*,6%,0%,-1,11µM*,3%
O=C(Nc1nccs1)c1ccc(Br)c(S(=O)(=O)N2CCCC2)c1,?,-2%,-10%,4,?,-13%
C#CCOc1c(Br)cc(/C=N/O)cc1OCC,-10%,-1%,15%[57.1 µM],-10,5%,-6%
CS(=O)(=O)N1CCN(c2ccccc2NC(=S)NC(=O)c2ccccc2[N+](=O)[O-])CC1,?,-1%,4%[57.1 µM],1,-42%,12%[57.1 µM]
